Compound activity: PubChem, several laboratories
hcDAF-12 act: activators of H. contortus DAF-12 nuclear receptor; activation, % at 6.8 µM; actives 1.4% (n = 370,000); AID 652067; HEK293 hcDAF-12 lit1-tk-luc reporter, luminescence; 0% DMSO, 100% Δ7-dafachronic acid;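 active = activation above the mean of all tested compounds plus 3 SD, cut at about 5.5% in these data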
PolyA inh: yeast polyadenylation inhibition. activity score, % at 12 µM. S. cerevisiae SKY197-pL101 polyadenylation reporter, beta-gal luminescence; efflux-impaired pdr1/pdr3 knockout yeast; score 100 = 6 SD above DMSO. actives 0.02% (n = 300,000);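 active = lowest replicate activity score at least 50, where 100 means six control SD above control mean; inconclusive = lowest score under 50 but half or more replicates reach 50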;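 note: yeast exposed to compound for 9 h at 30 °C; higher score means more reporter readthrough which indicates perturbed polyadenylation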
ssDAF-12 act: activators of S. stercoralis DAF-12 nuclear receptor; HEK293 ssDAF-12/GRIP1 lit1-tk-luc reporter, luminescence; % of 3 µM dafachronic acid response; activation, % at 6.8 µM; actives 1% (n = 370,000); AID 652126;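 active = activation above the mean over all tested compounds plus 3 SD, cut at about 0.9% in these data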
DAX1 inh-1: inhibits human nuclear receptor DAX1 | P51843 | HEK293 Gal4-DAX1 luciferase reporter, luminescence | inhibition, % at 6.75 µM | actives 0.99% (n = 340,000) | AID 504766;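 active = inhibition above the mean over all tested compounds plus 3 SD, cut at about 4.2% in these data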;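 note: inhibition shows as a rise in luminescence from relieved DAX1 repression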
Target sequence (P51843 207-470 limits assumed): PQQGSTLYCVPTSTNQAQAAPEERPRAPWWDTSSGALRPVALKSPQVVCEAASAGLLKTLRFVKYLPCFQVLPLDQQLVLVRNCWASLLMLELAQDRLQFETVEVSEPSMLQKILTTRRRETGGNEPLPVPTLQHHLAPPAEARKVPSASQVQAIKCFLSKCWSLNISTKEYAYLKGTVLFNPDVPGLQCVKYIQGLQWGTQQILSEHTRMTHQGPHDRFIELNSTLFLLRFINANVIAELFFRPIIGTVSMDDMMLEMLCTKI
hgDAF12 agonist: hgDAF-12 agonism, primary luciferase screen | activation, % at 6.8 µM | HEK293 GAL4-hgDAF12 UAS-luciferase reporter, agonist luminescence; normalized to butyrate control | AID 687014 | actives 1.8% (n = 370,000);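 active = activation above a cutoff set at the mean of all screened compounds plus 3 SD, cut at about 10% in these data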
DAX1 inh-2: inhibitors of DAX1 repression of SF-1 activated StAR promoter; HEK293T StAR-luciferase reporter, SF-1/DAX-1 repression relief; inhibition, % at 6.8 µM; actives 1.1% (n = 370,000);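 active = inhibition above the mean over all tested compounds plus 3 SD, cut at about 3.6% in these data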;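 note: higher inhibition means more luminescence from relief of DAX-1 repression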
Numbers stand for hits; 0 = inactive; ? = inconclusive; - = not tested or not shown. An excerpt weighted towards active compounds, which were near 4.1% of everything screened.

SMILES | hcDAF-12 act | PolyA inh | ssDAF-12 act | DAX1 inh-1 | hgDAF12 agonist | DAX1 inh-2
C/C(=N/NC(=O)c1ccc(Br)o1)c1cccc(NC(=O)c2ccc(C)o2)c1 | 0 | 0 | 0 | 0 | 0 | 0
COc1ccc(Cl)cc1CC1(C)C(=O)Nc2c(Cl)cccc21 (stereo not drawn) | 0 | - | 0 | - | 0 | 0
CC1=C(/C=C/C(C)=C/C=C/C(C)=C/C(=O)Nc2ccc(O)cc2)C(C)(C)CCC1 | 0 | - | 0 | 0 | 0 | 0
COCC(=O)Nc1ccc2c(c1)C(=O)N(C)[C@@H]1CC[C@@H](CC(=O)OC)O[C@H]1CO2 | 0 | - | 0 | - | 0 | 0
C#CCNC(=O)C[C@H]1C[C@@]2(C(=O)OC)C(=C[C@H](C(C)C)O[C@@H]2C2CC2)N(Cc2ccccc2)C1=O | 0 | - | 0 | - | 0 | 0
COc1ccc(/C=C2\SC(=Nc3ccccc3OC)NC2=O)cc1 | 0 | 0 | 0 | 4.3 | 0 | 0
CCCC1CCC2(CC1)CCC2OC(=S)NCc1cccc(F)c1 (stereo not drawn) | 0 | - | 0 | - | 0 | -
CN1CCN(CCCNC(=O)c2cc3c(-c4ccc(Cl)cc4)nn(C)c3s2)CC1 | 5.6 | 0 | 0 | 0 | 0 | 0
CC1=[N+](CC(=O)c2ccccc2)CCn2cccc21 | 0 | 0 | 1.0 | - | 0 | 0
O=C(NCCN1CCOCC1)c1cc(Br)ccc1Cl | 0 | 0 | 1.1 | 0 | 0 | 0
O=C(c1cccc(Br)c1)c1coc2ccc(O)cc12 | 0 | - | 0 | 0 | 13 | 0
Cc1ccccc1NC(=O)COC(=O)c1ccccc1SCC(=O)N1CCCC1 | 0 | 0 | 0 | 4.3 | 0 | 0
COc1cccc(C(=O)NCCC2=CCCCC2)c1OC | 0 | 0 | 0 | 4.5 | 0 | 0
O=C(NCC1COCCO1)C1CCN(S(=O)(=O)c2cccc3ccccc23)CC1 (stereo not drawn) | 0 | - | 0 | - | 0 | 0
O=S(=O)(CC1NCc2cc(F)ccc21)NCc1ccc(F)cc1 (stereo not drawn) | 0 | - | 0 | - | 0 | 0
O=C(O)c1ccc(/C=N/Nc2cccc(C(F)(F)F)c2)cc1 | 0 | 0 | 0 | 0 | 0 | 4.3
CCCCC(C(=O)O)C(C)CC(=O)Nc1nncs1 (stereo not drawn) | 0 | 0 | 0 | 4.7 | 0 | 0
Cc1[nH]nc2c1C(c1ccc(Br)cc1)N(Cc1ccccc1)C2=O (stereo not drawn) | 0 | - | 0 | - | 0 | 0
COc1ccc(Br)cc1Cn1nnc(C(=O)Nc2ccc3c(c2)OCCO3)c1N | 0 | 0 | 0 | 0 | 0 | 0
c1ccc(-c2nnc(-c3ccccn3)nn2)nc1 | 0 | 0 | 0 | 0 | 12.6 | 0
CCOC(=O)Cn1cc(/C=N/NC(=O)c2ccc(C#N)cc2F)c2ccccc21 | 0 | 0 | 0 | 0 | 0 | 0
CCC[C@@H](/C=C/C(=O)OC(C)(C)C)Sc1ccc(N)cc1 | 0 | - | 0 | - | 0 | 0
O=C(NCCc1ccccc1)c1ccccc1SCC(=O)N1CCCC1 | 6.4 | 0 | 1.2 | 0 | 0 | 0
CC(C)C1C(C#N)=C(N)Oc2n[nH]c(-c3ccccc3)c21 (stereo not drawn) | 0 | 0 | 0 | 0 | 0 | 0
Cc1cccc(C(=O)NCCc2ccccc2)c1 | 0 | 0 | 0 | 0 | 12.9 | 0
SMILES | hcDAF-12 act | PolyA inh | ssDAF-12 act | DAX1 inh-1 | hgDAF12 agonist | DAX1 inh-2
c1cnc(Sc2ccc3nnnn3n2)nc1 | 0 | 0 | 1.3 | 0 | 0 | 0
O=C(Nc1ccc(Cl)cc1F)C1CC1c1ccccc1 (stereo not drawn) | 0 | 0 | 0 | 0 | 0 | 0
O=C(NCc1ccccc1)C1Cc2c(-c3ccc4c(c3)OCO4)ccnc2O1 (stereo not drawn) | 0 | - | 0 | - | 0 | 4.4
CCCCCCC[C@H](N)[C@H](O)C(=O)N(C)[C@@H](CCS(C)=O)C(=O)N[C@@H](Cc1ccc(O)cc1)C(=O)O (stereo partly drawn) | 0 | - | 0 | - | 0 | -
Cc1ccccc1NC(=O)C(=O)NCCCN1CCCC1=O | 0 | 0 | 0 | 0 | 0 | 3.7
CCOc1cc(CNc2ccc3c(c2)CCC3)ccc1O | 0 | 0 | 1.2 | 0 | 0 | 0
COc1cc(O)c(C(CCN2CCCCC2)c2ccc3c(c2)OCO3)c(OC)c1 (stereo not drawn) | 0 | 0 | 0 | 4.3 | 0 | 0
c1csc(-c2csc(-c3cccs3)n2)c1 | 0 | 0 | 0 | 0 | 0 | 0
CN(C)c1ccc(Nc2ccc([N+](=O)[O-])cn2)cc1 | 0 | 0 | 0 | 5.4 | 0 | 0
O=C(OC12CCCN(C1)/C(=C/c1cccc(Cl)c1)C2)C1CCCCC1 (stereo not drawn) | 0 | - | 0 | - | 0 | 0
CN(C(=O)c1cc2sccc2n1C)C1CCCCC1 | 0 | 0 | 0 | 0 | 11.8 | 0
CCCN1CCCCC(NC(=O)c2ccc(F)c(F)c2)C1=O (stereo not drawn) | 0 | - | 0 | - | 0 | 0
COC(=O)c1cc(S(=O)(=O)NCc2cccc(OC)c2)cn1C | 0 | 0 | 0 | 5.3 | 0 | 0
O=C(O)c1[nH]c2ccccc2c1C=NCc1ccccc1Cl | 0 | 0 | 0 | 4.9 | 0 | 0
CCc1cc(C(=O)OC)c(NC(=O)CSc2nccn2C)s1 | 0 | 0 | 0 | 0 | 0 | 0
CC(=O)Nc1cc(N=Cc2ccc(O)cc2O)c(Cl)cc1Cl | - | 0 | - | 0 | - | -
CC1CCc2nc(NC(=O)C3CCCO3)sc2C1 (stereo not drawn) | 6.5 | 0 | 0 | 0 | 12 | 3.7
C=C(C)c1nc(Oc2ccccc2)nc(Oc2ccccc2)n1 | 0 | - | 0 | 6.0 | 0 | 0
Cn1c(=O)[nH]c(=O)c2c1nc(SCC(=O)O)n2CCOc1ccccc1 | 0 | 0 | 0.9 | 0 | 0 | 0
CC(C)=CC(=O)Nc1nnc(-c2ccccc2C)s1 | 0 | 0 | 0 | 5.2 | 0 | 0
C[C@H](O)[C@@H]1CN2CCc3c([nH]c4c(-c5ccccc5)cccc34)[C@@H]2C[C@@H]1N(C)C(=S)Nc1ccc(C#N)cc1 | 0 | - | 0 | - | 0 | 0
O=C(/C=C/c1ccc(F)cc1)N1CCc2ccccc2C1 | 0 | - | 0 | 0 | 0 | 3.8
COc1ccc(NS(=O)(=O)c2cccc(C(=O)O)c2)cc1S(=O)(=O)N1CCCCC1 | 0 | - | 0 | 0 | 0 | 0
COc1ccc(C(=O)OCC(=O)c2ccc3c(c2)NC(=O)CO3)cc1OC | 0 | - | 0 | 0 | 0 | 0
CCCc1nc2c3ccccc3ccn2c1Cc1cccc(F)c1 | 0 | - | 1.1 | - | 0 | 0
SMILES | hcDAF-12 act | PolyA inh | ssDAF-12 act | DAX1 inh-1 | hgDAF12 agonist | DAX1 inh-2
COC(=O)c1cc2c(c3c4ccccc4n(S(=O)(=O)c4ccc(OC)cc4)c13)C(=O)N(Cc1ccc(N(C)C)cc1)C2 | 0 | - | 0 | - | 0 | 0
Brc1ccc(-c2cn3c(n2)SCC3)cc1 | 0 | 0 | 0 | 0 | 11 | 0
CCC(NC(=O)c1cc(COc2ccc(Cl)cc2OC)on1)c1ccncc1 (stereo not drawn) | 0 | 0 | 0 | 0 | 12 | 0
O=C(O)Cn1c(SCc2ccccc2)nc2ccccc21 | 0 | 0 | 0 | 0 | 0 | 0
CC(C)c1cc(C(=O)NCCc2ccccc2)no1 | 0 | 0 | 0 | 7.4 | 0 | 0
O=C(CNC(=O)Cc1ccccc1)N=Nc1c(O)[nH]c2ccccc12 | 0 | 0 | 0 | 0 | 0 | 0
CCOc1ccc(/C=C/C(=O)CCC(=O)O)cc1 | 0 | 0 | 0 | 5.8 | 0 | 0
O=C(N/N=C/c1ccc(O)cc1)c1cccc(N/N=C/c2ccc(O)cc2)c1 | 0 | 0 | 0 | 0 | 0 | 0
